IL-1B inflam inh = qHTS for Inhibitors of Inflammasome Signaling: IL-1-beta AlphaLISA Primary Screen; THP-1 LPS/ATP IL-1B secretion, AlphaLISA, 16 h; stronger effect = lower value; activity change, % at 57.5 µM; actives 4.7% (n = 360,000); AID 743279, 2014; in the data active = activity change below about -50%; inconclusive = mostly about -30% to -49%
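THP-1 cells pretreated 1 hr with compounds (up to 57.5 uM final), then stimulated with LPS (250 ng/mL final) plus ATP (1.25 mM final); secreted IL-1B measured by AlphaLISA after 16 hr, decreased signal indicating inhibition.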
TDP1 cell CPT = qHTS for Inhibitors of human tyrosyl-DNA phosphodiesterase 1 (TDP1): qHTS in cells in presence of CPT | chicken DT40 Tdp1-/-;hTDP1 cells + 20 nM CPT, ATP luminescence, 48 h | Potency, µM (highest dose often 46.2 µM), inactives show at the highest dose activity change, negative = growth inhibition, hits mostly inhibitors | actives 12% (n = 420,000) | AID 686979, 2013; also: potency is read from the fitted curve at half-maximal effect; nearly all actives have a fitted effect of over 55% in size
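Cell growth measured by CellTiter-Glo luminescence after a minimum 48 h, 37 C compound exposure with 20 nM CPT in Tdp1-knockout DT40 cells stably expressing hTDP1, seeded 400/well; qHTS titration format.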
uPA surface inh = qHTS for Inhibitors of Cell Surface uPA Generation | Potency, µM (highest dose often 38.3 µM), inactives show at the highest dose activity change, negative = inhibition, actives largely listed as inhibitors | AID 540303, 2011 | actives 0.31% (n = 330,000) | cell surface uPA generation assay, qHTS; active = well fitted inhibition curve with a large enough effect; inconclusive = small, poorly fitted or top-dose-only effect; inactive = no such curve, though single readings can be large or run the other way; tested in mouse RAW 264.7 cells; also: potency is read from the fitted curve at half-maximal effect; nearly all actives have a fitted effect of over 55% in size
HT1080-NT tox = qHTS for induction of synthetic lethality in tumor cells producing 2HG: qHTS for the HT-1080-NT fibrosarcoma cell line; HT-1080-NT fibrosarcoma viability, CellTiter-Glo ATP luminescence, 48 h; Potency, µM (top dose mostly 46.1 µM), inactives show at the highest dose activity, negative = less viability, most hits filed as cytotoxic; actives 1.6% (n = 360,000); AID 686970, 2013;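 also: NT is the 2HG producing partner of a matched IDH1 knockdown line; potency is read from the fitted curve at half-maximal effect; 0% = DMSO-treated cells and -100% = media-only wells without cells; nearly all actives have a fitted effect of over 55% in size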
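Viability of the 2HG-overproducing fibrosarcoma line after 48 hours of compound exposure at 37 degrees C was determined by luminescence with CellTiter-Glo, and concentration-effect curves were then fitted and categorized.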
HT1080 IDH1KD tx = qHTS for induction of synthetic lethality in tumor cells producing 2HG: qHTS for the HT-1080-IDH1KD cell line; actives 2% (n = 360,000); AID 686971, 2013; Potency, µM (highest dose often 46.1 µM), inactives show top-dose activity, negative = toxicity, actives largely listed as cytotoxic; HT-1080 IDH1 knockdown viability, ATP luminescence, 48 h;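 also: potency is read from the fitted curve at half-maximal effect; 0% = DMSO wells and -100% = cell-free medium wells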
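Viability of IDH1-knockdown HT-1080 fibrosarcoma cells was assessed by CellTiter-Glo after 48 h at 37 °C with titrated compound; concentration-effect curves were classified by fit quality and response size.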
TDP1 cell noCPT = qHTS for Inhibitors of human tyrosyl-DNA phosphodiesterase 1 (TDP1): qHTS in cells in absence of CPT | DT40 Tdp1-/- hTDP1 cells, no CPT, ATP luminescence, 48 h | Potency, µM (series often up to 46.2 µM), for inactives: at the top dose activity change, negative = growth inhibition, hits mostly inhibitors | actives 15% (n = 420,000) | AID 686978, 2013; also: potency is read from the fitted curve at half-maximal effect; nearly all actives have a fitted effect of over 55% in size
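Stably hTDP1-transfected Tdp1-null chicken DT40 cells were treated with library compounds minus camptothecin and grown for at least 48 hr at 37 °C, after which cellular ATP was quantified by luminescence.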
An asterisk follows results filed as active; i = inactive; ? = inconclusive; . = no result shown; [ ] = another dose, or the depositor's remark. In the library only some 19% were active in any assay of this set; here they are far more common. Unless noted, calls follow the shape of the dose curve; as a rule, active = well fitted curve in the direction sought with a large enough effect; inconclusive = small, poorly fitted or top-dose-only effect, or another doubt; inactive = no such curve, though single readings can be large; an effect the other way counts as inactive or inconclusive. Unless noted, % is scaled to controls: 0 for no effect and ±100 for the full control effect.

SMILES | IL-1B inflam inh | TDP1 cell CPT | uPA surface inh | HT1080-NT tox | HT1080 IDH1KD tx | TDP1 cell noCPT
Cc1nc(N2CCN(c3ccccn3)CC2)c2c(C)c(C(=O)Nc3ccccc3F)sc2n1 | -9 | ? | -1% | 6% | 11% | 16µM*
O=C(COC(=O)c1c2c(nc3ccccc13)CCCC2)c1cccs1 | 36 | 29µM* | -1% | -23% | -27% | ?
CC1CCCCC1Nc1nc2ccc(Cl)cc2n2cnnc12 (centres undefined) | 0 | ? | 4% | ? | ? | ?
O=C(CSc1nc2ccccc2n1CCc1ccccc1)c1ccc(O)c(O)c1 | 21 | 12µM* | -12% | -21% | -21% | 16µM*
C[N+](C)(C)CCC(=O)N1C/C(=C/c2ccccc2)C(=O)/C(=C\c2ccccc2)C1 | -98* | 0.65µM* | -9% | ? | 4.1µM* | 0.92µM*
CCCC(=O)N1CCCC1(C)C(=O)Nc1cc(OC)c(OC)c(OC)c1 (centres undefined) | 17 | 1% | . | 26% | 17% | 3%
COc1cccc(CNC(=O)[C@@H]2CCCN2C(=O)[C@H]2CCCCN2S(=O)(=O)c2ccc(OC)c(C)c2)c1 | -3 | ? | . | 1% | 0% | 21µM*
CCOC(=O)c1c(C)oc2nc(C)nc(NCCCN3CCN(c4cc(C)ccc4C)CC3)c12 | . | ? | . | . | . | -3%
CCCCN1C(=O)C(=O)N(CC(=O)Nc2cc(OCC)c(N3CCOCC3)cc2OCC)C1=O | 24 | 1% | -3% | 7% | 18% | 12%
COc1ccccc1N1CCN(c2ccc3cc(S(=O)(=O)N4CCCCC4)ccc3n2)CC1 | 30 | 13µM* | 7% | -18% | -19% | 7.3µM*
COCCn1c(Cc2cccn2C)nnc1SCC(=O)NCc1ccc2c(c1)OCO2 | -19 | -15% | 5% | -1% | 2% | -23%
CCOC(=O)c1c(NC(C)=O)c2c3c(sc2n1Cc1ccc(Cl)cc1)CCCC3 | . | ? | . | . | . | 15µM*
COc1ccc(OC)c(C2=Nn3c(nnc3-c3cccc(OC(C)C)c3)SC2)c1 | 11 | 13µM* | -1% | 0% | 14% | 12µM*
CC(=O)NC12CC3CC(C1)CC(C(=O)Nc1cccc(S(=O)(=O)N4CCCCCC4)c1)(C3)C2 | -13 | ? | -2% | 4% | 8% | ?
O=C(O)c1cccc(NC(=O)c2ccc(Cl)c(S(=O)(=O)N3CCCCCC3)c2)c1 | 2 | 6% | 6.3µM* | -3% | 1% | -1%
CN1C(=O)C(N=Nc2ccc([N+](=O)[O-])cc2)SC1=S (centres undefined) | -89* | 7.3µM* | -17% | ? | ? | 6.5µM*
Cn1nc(C(=O)N2CCN(C(c3ccccc3)c3ccccc3)CC2)c2ccccc2c1=O | -3 | 23µM* | 0% | ? | ? | ?
O=C(NC(=S)Nc1ccc(S(=O)(=O)N2CCCCC2)cc1)c1cccs1 | 0 | 26µM* | -10% | -8% | -5% | 18µM*
O=C(Cn1c(=O)oc2cc(S(=O)(=O)N3CCCC3)ccc21)N1CCCC1 | 10 | 6% | 10% | -17% | 0% | -3%
C=CCN1C(=O)C(=O)N(CC(=O)NCC(=O)Nc2ccc(F)c(F)c2F)C1=O | 6 | -2% | 6% | -3% | 0% | -15%
CN(C)CC/C=C1\c2ccccc2Sc2cc(F)c(Cl)cc21 | -93* | 16µM* | 3% | 26µM* | 12µM* | 16µM*
Cc1ccc(Cn2c(=N)c(C(=O)NCc3ccco3)cc3c(=O)n4ccccc4nc32)cc1 | -8 | 11µM* | 2% | -10% | -6% | 11µM*
c1ccc(-c2csc(NC3=NCCCCC3)n2)cc1 | 0 | 13% | -3% | -18% | 21% | 8%
Clc1ccc(-c2nnc(-c3ccco3)nc2N2CCCCC2)cc1 | -24 | 21µM* | 0% | 8% | 12% | 21µM*
CC(=O)Nc1ccc(NC(=O)COC(=O)c2cc([N+](=O)[O-])ccc2N2CCOCC2)cc1 | 12 | -16% | -7% | -4% | 1% | ?
SMILES | IL-1B inflam inh | TDP1 cell CPT | uPA surface inh | HT1080-NT tox | HT1080 IDH1KD tx | TDP1 cell noCPT
O=C(c1ccc(S(=O)(=O)NCc2ccco2)cc1)N1CCN(Cc2ccc3c(c2)OCO3)CC1 | -10 | ? | -10% | -17% | -6% | 16µM*
Cc1nc2ccccn2c1C(=O)CSc1ccccc1Cl | -21 | 16µM* | -3% | -7% | -25% | 16µM*
COc1ccc(OC)c(S(=O)(=O)N2CCC(C(=O)Nc3cccc(C(F)(F)F)c3)CC2)c1 | -8 | 18µM* | -13% | -25% | -28% | 15µM*
CCN1CCN(S(=O)(=O)c2ccc(Cl)c(C(=O)N(C)Cc3ccc(Cl)cc3Cl)c2)CC1 | i | ? | -5% | -10% | 4% | 23µM*
O=C(CSc1c2c(nc3cc(Cl)ccc13)CCCC2)NCc1ccco1 | -66* | 23µM* | -8% | -19% | ? | 16µM*
Cc1cccc(C(=O)NCC(=O)NCCCSc2ccccc2)c1 | 19 | ? | -2% | 0% | 2% | ?
CCCCc1c(-c2ccccc2OC)ncn1Cc1ccc(-c2ccccc2)cc1 | ? | 15µM* | . | ? | ? | 21µM*
Cn1cccc1-c1nc2ccc(NC(=O)c3ccccc3)cc2[nH]1 | 0 | -28% | -4% | 8% | 5% | ?
Cc1ccc(-n2nc(C(=O)NC(C)C)c(=O)n(C)c2=O)cc1 | . | -16% | . | . | . | -15%
c1cnc2ccc(-c3ccc4ncccc4c3)cc2c1 | ? | ? | -16% | -29% | ? | 4.1µM*
COc1ccc(C2CC(=O)Nc3c2c(C)nn3-c2nncc(-c3ccc(C)cc3)n2)c(OC)c1OC (centres undefined) | . | 12µM* | . | . | . | 6.5µM*
Cc1ccc(C(=O)c2c(N)c(C(=O)Nc3ccccc3Cl)c3ccccn23)cc1 | . | -22% | . | . | . | -8%
COCCNC(=S)NC1CC2CCCC(C1)N2Cc1cccs1 (centres undefined) | 12 | -1% | 2% | -6% | 21% | -12%
CCOc1ccccc1NC(=O)Cn1cc(C(=O)c2ccc(Cl)cc2)c(=O)c2ccc(C)nc21 | . | ? | . | . | . | 15µM*
Cc1cccc(C(=O)OCC(=O)NC(C)CCc2ccccc2)c1O (centres undefined) | 11 | 11% | -4% | 25% | 25% | -19%
c1ccc(CCNc2nc(-c3ccncc3)cs2)cc1 | -60* | ? | 13% | -7% | -14% | ?
O=C(Nc1ccc(OC(F)(F)F)cc1)Nc1cccnc1 | 43 | ? | ? | 6% | 5% | ?
Cc1ccc(Oc2nc3ccccn3c(=O)c2/C=C(\C#N)C(=O)Nc2c(C)n(C)n(-c3ccccc3)c2=O)cc1 | -61* | -23% | -6% | 0% | 0% | ?

Compound activity: PubChem, National Center for Advancing Translational Sciences (NCATS)
